Measurements from PubChem BioAssay AID1259343 (VanderVen Lab, College of Veterinary Medicine, Cornell …, 2017).
The whole screen tested about 6,200 compounds, of which about 2,900 (47%) were called active. So high a share suggests a set chosen from earlier hits. The list shows a part of the results. A number with no mark means an inactive call. Rule as the data show it: active = inhibition above about 50%; inactive = the rest.

Assay: Mycobacterium tuberculosis growth inhibition, primary screen (AID 1259343)
Details: inhibition: at 10 µM, stronger effect = higher value; outcome: 10 uM

SMILES	inhibition
COCc1ccc(CN2CCC(C(=O)Nc3ccc(Oc4ccccc4F)cc3)CC2)o1	inactive
Fc1c(F)c(F)c(NN=Cc2ccc3c(c2)OCO3)c(F)c1F	89.5% (active)
CCCCSC1=C(C#N)C(=O)NC(C)S1 (stereo not drawn)	27.6%
COc1cccc(C2Oc3ccccc3C3CC(c4ccc5c(c4)OCCO5)=NN32)c1 (stereo not drawn)	103% (active)
COc1ccc(Oc2ccc(C(=O)NCCc3cnc[nH]3)cc2)cc1	52.5% (active)
O=C(Nc1nnc(-c2ccc3c(c2)OCCO3)o1)c1cccc2ccccc12	98.7% (active)
Fc1ccc(Nc2nnc(-c3ccc(Br)s3)o2)c(F)c1	87.9% (active)
S=C(NCC1CCCCC1)Nc1ccccc1Cl	89.6% (active)
NC(Cc1ccccc1)c1csc(Nc2ccc(C(F)(F)F)cn2)n1 (stereo not drawn)	86.1% (active)
C=CCNC(=S)Nc1ccc(Cl)cc1Cl	4.42%
N#Cc1nc(C2CC2)oc1N1CCN(C(=O)Nc2ccccc2)CC1	21.4%
CN=c1scc(C)n1N=C(C)c1cccc(F)c1	15.2%
CCOC(=O)/C=C/c1c([N+](=O)[O-])sc(Br)c1Br	103% (active)
CCc1ccc(C(=O)NCc2ccc(C#N)cc2)o1	12.2%
Cc1nc(COC(=O)c2cc3ccccc3cc2O)oc1C	54.9% (active)
O=C(NS(=O)(=O)c1ccccc1)c1cccc(Cl)c1	88.3% (active)
N=C1SCC(=O)N1c1ncc(Cc2ccccc2)s1	102% (active)
CCc1c(C)nc2c(O)cccn2c1=O	92.4% (active)
O=C(NNc1cccc(Cl)c1)[C@@H]1CCCN1c1nccc(Nc2ccccc2)n1	91.9% (active)
Cc1csc(C(C#N)C(=O)CSc2nnc(NC3CC3)s2)n1 (stereo not drawn)	28.8%
O=C1COc2ccc(C3=NNC(=Nc4ccccc4Cl)SC3)cc2N1	11.7%

SMILES	inhibition
CC[n+]1c(-c2ccccc2)c2cc(N)ccc2c2ccc(N)cc21	99.5% (active)
Cc1ccccc1-c1cnnc(N2CCCC(COc3ccccc3F)C2)n1 (stereo not drawn)	-23.4%
CCc1ccc(N2C(=O)C3N=NN(Cc4cccc(C)c4)C3C2=O)cc1 (stereo not drawn)	67.8% (active)
N#Cc1ccc(S(=O)(=O)N2CCN(c3ccccc3F)CC2)cc1	8.35%
Brc1ccc(Sc2ncnc3sccc23)cc1	19.4%
Cc1cccc(NC(=O)c2n[nH]c([N+](=O)[O-])c2Br)c1C	86.8% (active)
CCc1c(C)nc(-n2nc(C)cc2NC(=O)c2ccc(OC)cc2)[nH]c1=O	99.8% (active)
O=C(Nc1cccc(N2CCOC2=O)c1)C1CC(c2ccccc2)=NO1 (stereo not drawn)	83.1% (active)
Cc1ccc(CSc2nc(CC(=O)NCc3ccccc3)cs2)cc1	62.1% (active)
COC(=O)[C@H]1[C@H]2C[C@@H]3c4[nH]c5cc(OC)ccc5c4CCN3C[C@H]2C[C@@H](OC(=O)c2cc(OC)c(OC)c(OC)c2)[C@@H]1OC	45.9%
Cc1nc2sc3c(c2c(=O)n1NC(=S)NC(=O)C12CC4CC(CC(C4)C1)C2)CCCC3	67.3% (active)
CCNc1nc(=S)[nH]c2ccccc12	-44.3%
O=C1CNC(=S)N1c1ccc(Cl)cc1	-2.04%
N=c1oc2c([N+](=O)[O-])cc(Cl)cc2cc1-c1nc2ccccc2s1	-34.4%
CN(C)S(=O)(=O)c1ccc(COc2cccc(Cl)c2)o1	49.6%
CC(C)(C)CC(C)(C)c1ccc(O)c(Cc2ccc(Cl)cc2Cl)c1	72.6% (active)
C=C1/C(=N\OC(=O)Nc2ccc(C)cc2)CC2CC1C2(C)C (stereo not drawn)	86.8% (active)
CCCCc1ccc(NC(=O)CCS(=O)(=O)c2ccc(Cl)cc2)cc1	-52.4%
CN(C(=O)/C=C/c1ccc([N+](=O)[O-])s1)c1ccccc1	6.56%
COC(F)(C(=O)Nc1ccc(C)c(Br)c1)C(F)(F)F (stereo not drawn)	56.7% (active)
Cc1ccccc1CNc1cccc([N+](=O)[O-])c1	35.8%

SMILES	inhibition
Cc1ccccc1CN1CCN2C(C(=O)Nc3ccc(-n4cccc4)cc3)=COC2=NC1=O	88.2% (active)
N#Cc1c(Cl)cccc1Oc1cccc(C(=O)O)c1	6.19%
CN(Cc1ccco1)C(=O)c1cnc(-c2ccc3c(c2)OCO3)nc1Nc1ccccc1	47.5%
CC(=NNc1ncc(Cl)cc1Cl)c1ccc(Cl)s1	30.7%
CCC(=O)OC(C#N)C1=C(Cl)C(=O)c2ccccc2C1=O (stereo not drawn)	103% (active)
CCCc1cnc(-c2ccc(C)c3ncccc23)nc1	8.84%
CCc1sc(C(=O)OCC(=O)N(C)CC(=O)Nc2ccc(C)cc2)cc1C	-39.5%
Cc1ccc(-c2cnc(C(O)c3ccc(Cl)c(F)c3)[nH]2)cc1 (stereo not drawn)	42.2%
O=C(NCCc1cccc(C(F)(F)F)c1)c1ccc(CSc2ncn[nH]2)o1	36.7%
CC(C)c1ccc(C(=O)Nc2nnc(C(C)C)s2)cc1	90% (active)
CN(C)c1cccc(C(=O)NCC2COc3ccccc3C2)c1 (stereo not drawn)	13.6%
O=C(Nc1cccc(-c2ccc(F)cc2)c1)C1CCCN(C2CCSCC2)C1 (stereo not drawn)	86.7% (active)
C=CCSc1nnc(NC(=O)C2CCCCC2)s1	91.9% (active)
Cc1ccc(S(=O)(=O)CCC(=O)Nc2ccc(C)c(C)c2)cc1	68% (active)
Cc1ccc(-n2cc(CN(C)Cc3cccnc3)c(-c3ccc(F)cc3)n2)cc1	46.4%
CC(C)CCCC(C)Nc1ncnc2sccc12 (stereo not drawn)	60.5% (active)
O=S(=O)(Nc1ccc2c(c1)CCC2)c1ccc(F)cc1	-4.64%
C=CCN(c1ccccc1)S(=O)(=O)c1ccc(Br)cc1Cl	27.3%
CC1(C)C(C(Cl)Cl)C2(Cl)C(Cl)C(Cl)C1(Cl)C2(Cl)Cl (stereo not drawn)	76.2% (active)
CC(C)c1cc(=O)[nH]c(-n2nc(-c3cccs3)cc2N)n1	1.53%
Cc1cc(NC(=O)c2cc(CC(C)C)on2)no1	47.4%
